Compounds with a hit are over-represented: about 4.9% of the library has one in this group of screens.
HSP90 refold inh – HSP90 inhibitors, primary screen, cell lysate, luminescence; AID 1789, 2009; Heat shock protein HSP 90 (rabbit reticulocyte lysate; luciferase refolding); hit rate 0.91% among 290,000; Rabbit reticulocyte lysate, luciferase refolding luminescence, 3 h; inhibition, % at 5.6 µM;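 active = inhibition above the screen-wide mean plus 3 SD, computed separately per campaign, cut at about 16% in these data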;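 also: 0% = DMSO wells and 100% = 60 µM geldanamycin wells; inhibitors lower the luminescence because luciferase stays unfolded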
Platelet DG rel – inhibitors of platelet dense granule secretion, primary screen, cell-based, MLPCN, human platelets. inhibition, %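 (compounds screened at 7.5 µM in platelet-rich plasma)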. human platelet-rich plasma, SFLLRN dense granule ATP release, luminescence. hit rate 0.22% among 300,000;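 active = mean replicate score, as percent of positive control, at or above 50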
HSF1 activator – HSF-1 activators, primary screen, NIH3T3-HGL cells, MG132 stress, luminescence, single point; NIH3T3-HGL HSF-1 luciferase reporter, 8 h; 100% = twice DMSO control signal; activation, % at 9 µM; hit rate 1.7% among 300,000; AID 504408, 2011;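 active = mean replicate activation of at least 50% with a set share of replicates each reaching 50%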;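 also: 0% = median of the neutral control wells and 100% = twice that signal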
dFosB activator – activators of delta FosB homodimer, primary screen, biochemical, fluorescence polarization, TAMRA-CDK5 oligo, single point | Protein FosB (Mus musculus), P13346 | purified delta FosB; percent of positive-control signal above neutral wells | activation, % at 25 µM | hit rate 0.99% among 340,000;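 active = mean activation above about 17%, with every replicate also reaching it, limit read from the data, passing the limit was not always enough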
Target sequence (P13346 whole entry, looked up): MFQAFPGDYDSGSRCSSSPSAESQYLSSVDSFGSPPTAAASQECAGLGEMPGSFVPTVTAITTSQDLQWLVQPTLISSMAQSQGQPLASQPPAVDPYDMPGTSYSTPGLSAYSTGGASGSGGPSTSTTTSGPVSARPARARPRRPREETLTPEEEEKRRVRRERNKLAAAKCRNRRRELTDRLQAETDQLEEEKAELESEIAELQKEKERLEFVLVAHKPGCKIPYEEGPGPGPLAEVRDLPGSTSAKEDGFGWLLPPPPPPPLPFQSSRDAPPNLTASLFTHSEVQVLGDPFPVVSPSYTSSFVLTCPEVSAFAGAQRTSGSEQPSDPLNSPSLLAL
MPTP inh – mitochondrial permeability transition pore inhibitors, primary screen, biochemical, isolated mouse mitochondria, absorbance. Ca2+ swelling absorbance, 30 min. inhibition, % at 10 µM. hit rate 1.4% among 360,000. AID 602449, 2012;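 active = inhibition of 50% or more, scaled per plate between neutral and stimulator controls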;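 also: 0% = DMSO wells given calcium and 100% = 1 mM EGTA wells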
HSF1 inh – HSF1 inhibitors in luciferase reporter cells, primary screen, cell-based, NIH3T3, luminescence. activity change, negative = inhibition, % at 7.5 µM (by protocol). hit rate 0.77% among 300,000. NIH3T3-HGL HSE-luciferase, MG132-induced, luminescence 8 h; stronger effect = lower value;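 active = more than half of replicate wells show activity change below -50%, luminescence cut by over half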;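 also: luciferase reports HSF-1 transcriptional activity via heat shock element; 0% = median of DMSO wells and -100% = zero luminescence signal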
An asterisk follows results filed as active; · = not tested or not shown.

SMILES	HSP90 refold inh	Platelet DG rel	HSF1 activator	dFosB activator	MPTP inh	HSF1 inh
CCCCn1nnnc1C1(C)CCC(=O)N1CCOc1ccccc1 (stereo not given)	·	·	·	·	1	·
CC(=O)Nc1ccc(NC(=O)/C=C/c2ccccc2)cc1	2	1	-3	1	0	-4
Cc1nn(C2CCS(=O)(=O)C2)c(C)c1C=O (stereo not given)	2	-1	-2	3	0	-4
C#CCN(C[C@H]1[C@H](OC(=O)NCc2ccccc2F)[C@H](OC(=O)NCc2ccccc2F)C[C@H]2C(=O)N(c3ccccc3)C(=O)[C@@H]12)S(=O)(=O)c1ccc(C)cc1	·	·	·	·	3	·
COc1ccccc1/C=C/C(=O)NCC(=O)N/N=C/c1ccccc1	2	-1	9	-9	-1	-3
CCOc1ccc(/C=C2\SC(=S)N(CCC(=O)O)C2=O)cc1	7	1	-62	-4	4	-60*
Cn1c(NCc2ccc(Cl)cc2)nc2ccccc21	-2	9	54*	0	1	36
O=C(NC(=S)Nc1ccccc1[N+](=O)[O-])c1cncc(Br)c1	-3	5	14	2	3	23
CN(C)c1ccc(N=c2sc3ccccc3n2C)cc1	-7	-7	110*	-2	1	70
O=C(CSc1nnc(SCc2ccc(Cl)cc2)s1)N/N=C/c1c(Cl)cccc1Cl	1	-9	60*	-32	3	28
Cc1ccccc1Nc1nc(Nc2ccccc2C)nc(SC2=NCCS2)n1	4	-1	-30	1	1	-12
COc1ccc(N2CCN(c3nc4c(c(=O)n(C)c(=O)n4C)n3Cc3ccccc3)CC2)cc1	-1	50*	19	-7	0	5
Cc1ccc(-c2cc3nc(-c4ccccc4)cc(N)n3n2)cc1	2	-3	62*	-12	3	32
COc1ccccc1NC(=O)Cn1c(O)c(N=NC(=O)c2ccccc2O)c2ccccc21	0	-1	12	70*	0	-5
O=C(NC1CCN(Cc2ccccc2)CC1)c1ccc(Cn2c(=S)[nH]c3ccc(N4CCOCC4)cc3c2=O)cc1	3	12	36	34*	0	11
CC1CCCN(C(=O)Cn2nnc(-c3ccccc3F)n2)C1 (stereo not given)	2	1	27	-4	3	21
COc1ccc(CCN(Cc2cc3ccc(C)cc3n3nnnc23)C(C)=O)cc1OC	0	-5	-1	-6	1	-4
COc1cccc(-n2cnc3sc(-c4ccccc4)cc3c2=O)c1	·	0	54*	-2	1	24
CCOC(=O)c1sc(NC(=O)c2ccccc2)cc1C	-6	24	55*	-5	24	25
C=CCn1c(=O)c2ccccc2n2c(SCC(=O)Nc3sc(C)c(CC)c3C(=O)OCC)nnc12	-5	0	54*	-14	6	20
Cc1ccc(NC(=O)c2c(Cl)nc3ccccn23)cc1	-4	2	42	-12	0	23
COC(=O)Cc1[nH]n(-c2nc3ccccc3s2)c(=O)c1C(C)=Nc1ccc(Cl)cc1	8	17	-71	0	0	-68*
CNc1nc(NC)c2cn[nH]c2n1	·	·	·	-15	-2	·
CCc1ccccc1OCC(=O)OCC(=O)N1CC(=O)Nc2ccccc21	-2	-4	-4	-1	-3	3
Fc1ccccc1SCc1nnc(-c2ccccc2Br)o1	7	6	79*	-15	0	41
SMILES	HSP90 refold inh	Platelet DG rel	HSF1 activator	dFosB activator	MPTP inh	HSF1 inh
O=C1NCC2=C1C(c1ccc(Br)cc1)Nc1ccccc1N2 (stereo not given)	1	1	51*	-4	-2	28
Cc1cc(/C=C2\Cc3ccccc3C2=O)c(C)n1-c1ccccc1	6	8	-74	-10	2	-75*
COc1ccccc1NC(=O)c1ccc(NS(C)(=O)=O)cc1	-2	-1	10	9	-1	1
O=C(CCNc1ccc(F)cc1)c1cc2ccccc2o1	-9	8	45	-4	2	40
COc1cccc(NC(=S)N2CCCC2)c1	-4	-14	57*	-6	0	28
Clc1ccc(-n2ncc3c(NCc4cccs4)ncnc32)cc1	2	4	57*	-4	11	22
COC(=O)C1=C(C(=O)OC)[C@@H]2N(Cc3ccccc3)c3ccccc3[C@@]23C[C@@H](C(=O)OC)N(C(=O)c2ccc(Br)cc2)C3=N1	7	6	-71	-5	-1	-68*
Cc1cc(C)nc(NC(=O)c2c(F)c(F)c(F)c(C(=O)Nc3cc(C)cc(C)n3)c2F)c1	·	-10	62*	·	1	19
O=C(OC(C(=O)NCc1ccco1)c1ccc(Cl)cc1)c1cccs1 (stereo not given)	5	-2	11	-3	0	5
CC(=O)c1ccc(OCc2cc(C(=O)N(C)C(C)c3nccs3)no2)cc1 (stereo not given)	5	-3	85*	-1	0	47
CN(CC(=O)Nc1cccc(F)c1)CC(=O)Nc1cccc(S(=O)(=O)N2CCCCCC2)c1	2	4	38	-6	17	15
COc1ccc(NC(=O)c2cccc(Oc3ccc([N+](=O)[O-])cc3Cl)c2)cc1	1	-21	0	-13	38	2
COc1ccccc1CC(=O)Nc1ncc(C)s1	8	2	17	0	0	1
COc1ccc(/C=C/C(=O)NC(=S)NCCc2ccc(OC)c(OC)c2)cc1	-1	-2	-67	7	1	-61*
O=C(NCc1ccc(F)cc1)C1CC(=O)N(C2CCCCC2)C1 (stereo not given)	3	-15	-6	-5	0	-3
CC(C)C(NC(=O)C(NC(=O)C1OC2OC(C)(C)OC2C2OC(C)(C)OC12)C(C)C)C(=O)O (stereo not given)	-1	27	5	0	-1	0
CCOc1ccc(/C=N/NC(=O)c2nnn(-c3nonc3N)c2-c2ccc(OCC)cc2)cc1	-2	5	-11	1	-1	-4
CCCCc1ccc(-c2ccc(Br)cc2)nc1	3	-1	58*	1	2	21
COc1ccc(NC(=O)C2CCCN(c3nn4c(=O)cc(C)nc4s3)C2)cc1 (stereo not given)	-6	104*	-4	-4	-1	-2
CCCCn1cnc2c(oc3nc4c(cc32)CCCC4)c1=O	10	7	53*	-18	2	12
